Laboratory results as given in PubChem BioAssay (Tox21).
Results filed as inconclusive are left out. Active and inactive are the calls of the source. Unless noted, calls come from the whole dose curve; as a rule, active = well fitted curve in the direction sought with a large enough effect in the repeat runs; inconclusive = weak or mixed curves; inactive = no such curve, though single readings can be large; an effect the other way counts as inactive or inconclusive.

Assays:
[1] = qHTS assay to identify small molecule antagonists of the estrogen related receptor (ERR) signaling pathway from Tox21 library - cell viability counter screen (AID 1224834); note: nearly all actives have a fitted effect of over 30% in size
In short: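 Viability readout (CellTiter-Fluor fluorescence, 30 min at 37 C) multiplexed with the ERR assay; cells treated 17.5 h at 37 C with compounds delivered in DMSO.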

[2] = biological target: Luciferin 4-monooxygenase (Photinus pyralis) (UniProt P08659); assay: qHTS assay to identify small molecule inhibitors of firefly luciferase (AID 1224835); note: series mostly up to about 120 µM; nearly all actives have a fitted effect of over 25% in size
Chain of Luciferin 4-monooxygenase (Photinus pyralis) (P08659 whole entry, looked up): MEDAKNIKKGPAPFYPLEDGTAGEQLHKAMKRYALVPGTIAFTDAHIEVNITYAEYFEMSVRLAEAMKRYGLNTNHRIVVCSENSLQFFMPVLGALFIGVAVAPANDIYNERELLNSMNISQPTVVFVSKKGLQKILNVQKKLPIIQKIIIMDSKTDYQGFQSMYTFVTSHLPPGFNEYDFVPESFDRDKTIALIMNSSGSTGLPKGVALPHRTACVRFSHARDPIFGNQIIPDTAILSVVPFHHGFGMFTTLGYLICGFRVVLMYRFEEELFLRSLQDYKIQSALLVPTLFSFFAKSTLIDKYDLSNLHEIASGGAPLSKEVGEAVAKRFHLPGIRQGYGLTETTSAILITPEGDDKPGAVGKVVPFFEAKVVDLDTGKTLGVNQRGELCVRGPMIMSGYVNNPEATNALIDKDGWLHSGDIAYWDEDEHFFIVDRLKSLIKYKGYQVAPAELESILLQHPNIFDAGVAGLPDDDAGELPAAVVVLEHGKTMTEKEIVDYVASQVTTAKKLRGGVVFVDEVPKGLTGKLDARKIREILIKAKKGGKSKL
In short: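 Biochemical qHTS: compounds run as interplate titrations against purified firefly enzyme, with D-luciferin and ATP each at its KM concentration. Light output recorded by CCD imaging.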

[3] = qHTS assay to identify small molecule agonists of the constitutive androstane receptor (CAR) signaling pathway - cell viability counter screen (AID 1224836); note: series mostly up to about 92 µM; nearly all actives have a fitted effect of over 45% in size
In short: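 Using CellTiter-Fluor, viability of HepG2 cells harbouring hCAR and CYP2B6-2.2kb was measured following 23 h incubation with a 15-concentration compound series plus PK11195 (0.75 uM final).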

[4] = qHTS assay to identify small molecule antagonists of the constitutive androstane receptor (CAR) signaling pathway - cell viability counter screen (AID 1224837); note: series mostly up to about 92 µM; nearly all actives have a fitted effect of over 45% in size
In short: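 Fluorescence from CellTiter-Fluor served as the viability signal. Human hepatoma HepG2 cells stably bearing hCAR and CYP2B6-2.2kb received compound plus CITCO (50 nM final) for 23 hr.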

[5] = biological target: Nuclear receptor subfamily 1 group I member 3 (Homo sapiens) (UniProt Q14994); assay: qHTS assay to identify small molecule antagonists of the constitutive androstane receptor (CAR) signaling pathway (AID 1224838);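 note: HepG2 cells stably expressing hCAR with CYP2B6 luciferase reporter stimulated by CITCO; nearly all actives have a fitted effect of over 40% in size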
Chain of Nuclear receptor subfamily 1 group I member 3 (Homo sapiens) (Q14994 whole entry, looked up): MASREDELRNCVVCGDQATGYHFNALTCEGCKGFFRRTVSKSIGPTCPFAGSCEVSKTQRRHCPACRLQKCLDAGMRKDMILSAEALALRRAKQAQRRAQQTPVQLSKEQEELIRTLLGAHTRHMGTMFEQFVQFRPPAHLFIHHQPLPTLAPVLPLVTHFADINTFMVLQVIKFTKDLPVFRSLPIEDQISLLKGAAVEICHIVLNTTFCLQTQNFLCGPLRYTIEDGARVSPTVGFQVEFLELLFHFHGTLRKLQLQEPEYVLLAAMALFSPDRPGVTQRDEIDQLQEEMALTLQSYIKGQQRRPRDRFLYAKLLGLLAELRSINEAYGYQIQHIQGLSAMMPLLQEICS
In short: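 Quantitative HTS in double-stable HepG2-CYP2B6-hCAR cells. After 4 h plating, cells get compound (15 concentrations) and CITCO at 50 nM final, incubate 24 h at 37 C, then ONE-Glo luminescence is read.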

[6] = qHTS assay to identify small molecule antagonists of the estrogen related receptor signaling pathway with the pleiotropic PPARgamma coactivator (PGC) from Tox21 10K library - cell viability counter screen (AID 1224840; active = well fitted cell-killing curve with a large enough effect in the repeat runs, not every such curve was filed as active; note: nearly all actives have a fitted effect of over 40% in size)
In short: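 Compounds in DMSO, alongside positive and negative controls, were pinned onto PGC/ERR cells (2,000 per well). Exposure lasted 17.5 hours at 37 C, followed by a 30-minute CellTiter-Fluor incubation and fluorescence reading.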

[7] = qHTS assay to identify small molecule antagonists of the estrogen related receptor signaling pathway with the pleiotropic PPARgamma coactivator (PGC) from Tox21 10K library (AID 1224841; call rule not given here; note: series mostly up to about 92 µM; actives are mostly falling curves and most rising ones were filed inactive; nearly all actives have a fitted effect of over 50% in size)
In short: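 Compound exposure ran 18 hours at 37 C in PGC/ERR cells (2,000/well) that had first rested 6 hours in a 37 C/5% CO2 incubator. Luciferase activity was then detected with One-Glo after a 30-minute room-temperature step.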

[8] = qHTS assay to identify small molecule agonists of the estrogen related receptor signaling pathway with the pleiotropic PPARgamma coactivator (PGC) from Tox21 10K library (AID 1224842); note: nearly all actives have a fitted effect of over 15% in size
In short: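 PGC/ERR reporter cell line, 2,000 cells per well, incubated 6 h at 37 C before 23 nL compound in DMSO was added. After 18 h at 37 C, One-Glo luminescence read following 30 min at room temperature.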

[9] = biological target: Thyrotropin receptor (Homo sapiens) (UniProt P16473); assay: qHTS assay to identify small molecule agonists of the thyroid stimulating hormone receptor (TSHR) signaling pathway (AID 1224843; calls by dose curve; note: nearly all actives have a fitted effect of over 45% in size)
Chain of Thyrotropin receptor (Homo sapiens) (P16473 whole entry, looked up): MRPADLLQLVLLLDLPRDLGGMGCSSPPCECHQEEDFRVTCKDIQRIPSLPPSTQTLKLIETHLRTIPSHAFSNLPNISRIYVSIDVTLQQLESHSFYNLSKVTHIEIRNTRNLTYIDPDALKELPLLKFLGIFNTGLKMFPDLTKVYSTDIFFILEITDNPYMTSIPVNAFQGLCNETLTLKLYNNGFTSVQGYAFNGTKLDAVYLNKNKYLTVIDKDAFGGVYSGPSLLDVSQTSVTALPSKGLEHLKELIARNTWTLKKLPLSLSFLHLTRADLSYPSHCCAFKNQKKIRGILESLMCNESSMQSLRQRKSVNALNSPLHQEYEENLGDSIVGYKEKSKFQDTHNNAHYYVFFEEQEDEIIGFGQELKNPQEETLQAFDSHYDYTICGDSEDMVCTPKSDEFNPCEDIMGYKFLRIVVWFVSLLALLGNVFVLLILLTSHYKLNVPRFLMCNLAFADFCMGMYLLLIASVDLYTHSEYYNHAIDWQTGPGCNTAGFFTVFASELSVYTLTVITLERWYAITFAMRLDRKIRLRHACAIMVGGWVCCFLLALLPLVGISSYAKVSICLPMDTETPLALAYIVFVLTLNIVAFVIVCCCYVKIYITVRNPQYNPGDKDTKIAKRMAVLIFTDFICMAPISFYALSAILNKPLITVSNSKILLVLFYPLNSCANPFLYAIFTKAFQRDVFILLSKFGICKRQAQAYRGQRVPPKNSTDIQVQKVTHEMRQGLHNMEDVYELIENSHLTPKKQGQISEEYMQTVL
In short: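 TSHR-HEK293 cells in agonist mode, 30 min room-temperature step, then cAMP measured by competitive HTRF (cAMP-d2 with anti-cAMP cryptate) after 1 h at room temperature. Tested at 15 concentrations in triplicate.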

[10] = biological target: Nuclear receptor subfamily 1 group I member 3 (Homo sapiens) (UniProt Q14994); assay: qHTS assay to identify small molecule agonists of the constitutive androstane receptor (CAR) signaling pathway (AID 1224839);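 note: HepG2 cells stably carrying human CAR and a CYP2B6 luciferase reporter; series mostly up to about 92 µM; nearly all actives have a fitted effect of over 15% in size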
In short: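 Double-stable HepG2 cells (hCAR, CYP2B6-2.2kb) seeded 4 h before compound addition. Exposure 24 h with 0.75 uM PK11195 final. Luciferase detected by ONE-Glo.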

Measured: Potency

C=C1C[C@@H]2[C@H](CC[C@]3(C)C(=O)CC[C@@H]23)[C@@]2(C)C=CC(=O)C=C12
not listed: [10]
inactive: all other assays above

O=c1[nH]c2ccccc2o1
not listed: [7] | [10]
inactive: all other assays above

C#CC(C)(C)O
not listed: [9] | [10]
inactive: all other assays above

CC[C@H](N)c1ccccc1
not listed: [7] | [8]
inactive: all other assays above

O=C(Cl)CCl
not listed: [7] | [8] | [10]
inactive: all other assays above

O=C(Cl)C(Cl)Cl
inactive: [1] | [2] | [3] | [4] | [5] | [6]

Cc1ccc(S(=O)(=O)N[C@@H](CCCCN)C(=O)CCl)cc1
not listed: [6]
inactive: all other assays above

COc1ccc(CN2CCNCC2)c(OC)c1OC
not listed: [9] | [10]
inactive: all other assays above

ClCCCCCCCl
not listed: [7] | [8]
inactive: all other assays above

C(COCC1CO1)OCC1CO1 (stereo unspecified)
not listed: [6] | [9]
inactive: all other assays above

COC(=O)c1ccc(CBr)cc1
inactive: [1] | [2] | [3] | [4] | [5] | [6]

CCc1cc(OC)c(C[C@H](C)N)cc1OC
not listed: [7] | [8]
inactive: all other assays above

CCC1(c2ccccc2)C(=O)N(COC)C(=O)N(COC)C1=O
not listed: [9] | [10]
inactive: all other assays above

Cc1cc(OC(=O)N(C)C)nn1C(=O)N(C)C
not listed: [5] | [7] | [8]
inactive: all other assays above

C=C(Cl)CSC(=S)N(CC)CC
inactive: [1] | [2] | [3] | [4] | [6]

CCC1(CC)C(=O)C=CNC1=O
not listed: [5] | [10]
inactive: all other assays above

CN(C)CCc1c[nH]c2cccc(OP(=O)(O)O)c12
inactive: [1] | [2] | [3] | [4] | [6]

O=C(O)CBr
not listed: [5] | [10]
inactive: all other assays above

C=CCCC#N
not listed: [5] | [7] | [8]
inactive: all other assays above

N[C@@H](Cc1ccc(Oc2cc(I)c(O)c(I)c2)c(I)c1)C(=O)O
inactive: [1] | [2] | [3] | [4] | [6]

ClC1=C(Cl)C2(Cl)C(CBr)CC1(Cl)C2(Cl)Cl (stereo unspecified)
inactive: [1] | [2] | [3] | [4] | [6]

CC(Cc1ccccc1)NCCCCl (stereo unspecified)
not listed: [5] | [7] | [8]
inactive: all other assays above

OCC(Cl)CCl (stereo unspecified)
inactive: [1] | [2] | [3] | [4] | [6]

CC[C@@H](CO)NC(=O)[C@@H]1C=C2c3cccc4[nH]cc(c34)C[C@H]2N(C)C1
not listed: [5] | [10]
inactive: all other assays above

CN=CNc1ccc(C)cc1C
not listed: [5] | [9] | [10]
inactive: all other assays above

COC1=CC(=O)O[C@@H](/C=C/c2ccccc2)C1
not listed: [5] | [8] | [10]
inactive: all other assays above

O=C(O)C(Br)(Br)Br
not listed: [5]
inactive: all other assays above

Cc1cccc2sc3nncn3c12
inactive: [1] | [2] | [3] | [4] | [5] | [9]

CC(C)(N)Cc1ccccc1Cl
not listed: [5] | [10]
inactive: all other assays above

CC1N=C(N)OC1c1ccccc1 (stereo unspecified)
inactive: [1] | [2] | [3] | [4] | [10]

N#CN=C1SCCN1Cc1ccc(Cl)nc1
not listed: [5] | [10]
inactive: all other assays above
